This is a sample that favours compounds with a hit; in the whole collection about 1.4% have one here.
BRCA1 expr act: increases BRCA1 expression; MCF7-BRCA1-FFLuc reporter, luminescence, 48 h; response scale: scaled: vehicle 0%, 10 µM genistein 100%; Potency, µM (highest dose often 46.1 µM), without a hit: top-dose activation, hits mostly activators; 380,000 tested, 1.1% active; note: potency is the fitted concentration of half-maximal effect; nearly all actives have a fitted effect of over 80% in size
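Activators of BRCA1 expression were detected as increased firefly luciferase luminescence in engineered MCF7 cells after 48 h compound incubation. Signals were scaled to genistein 10 microM as full activation.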
TCR activator: activates T cell receptor signaling | 330,000 tested, under 10 active | primary human leukocytes, anti-CD3, IL-2 HTRF, 48 h | AID 504894 | Potency, µM (doses to about 9.22 µM), without a hit: at the highest dose activation of IL-2 secretion, actives largely listed as activators; note: % of control where 0% means no effect
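1) Mix primary human leukocytes, a-CD3 beads and compound. 2) Incubate 48 hr. 3) Add HTRF IL-2 reagents (a-IL-2-K, a-IL-2-d2).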
p53 reactivator: re-activators of mutant p53; H1299 p53-A138V BP100-luciferase reporter, luminescence, 24 h; Potency, µM (titrated, usually from 92.2 µM), for the others: top-dose activity change, positive = activation, actives largely listed as activators; 320,000 tested, 0.063% active; AID 504706; note: potency is the fitted concentration of half-maximal effect; % of control where 0% means no effect; nearly all actives have a fitted effect of over 45% in size
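H1299 (p53-null), stable ts p53-A138V + BP100-Luc; 1000 cells/well, Opti-MEM/10% FBS; cpd 4 pt, 1:5; 24 h, 37 deg C, 5% CO2; detection reagent 10 min RT; luminescence.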
IL-2 act: activators of IL-2; IL-2 activation reporter assay, cell-based qHTS; stimulated with anti-CD3/CD4/CD28 beads; in transgenic mouse T cells; activation, % (series mostly up to about 46 µM); 360,000 tested, 0.065% active; AID 652025; in the data active = activation above about 50%; inconclusive = mostly about 30% to 49%; note: 0% is about no effect
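EGFP and DsRed fluorescence is measured by plate cytometry in unstimulated transgenic mouse T cells exposed to compound for 60 minutes, then stimulated 18 hours at 37 degrees C with anti-CD3/anti-CD4 beads plus anti-CD28.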
uPA surface inh: cell surface uPA generation inhibition; cell surface uPA generation assay, qHTS; Potency, µM (top dose mostly 38.3 µM), inactives show top-dose activity change, negative = inhibition, hits mostly inhibitors; 330,000 tested, 0.31% active; AID 540303; active = well fitted inhibition curve with a large enough effect; inconclusive = small, poorly fitted or top-dose-only effect; inactive = no such curve, though single readings can be large or run the other way; tested in mouse RAW 264.7 cells; note: potency is the fitted concentration of half-maximal effect; % is set by controls: 0 for no effect and ±100 for the full control effect; nearly all actives have a fitted effect of over 55% in size
* = called active by the depositor; ? = inconclusive; . = no result given; [ ] = dose if it differs, or a comment. Unless noted, calls come from the whole dose curve; as a rule, active = well fitted curve in the direction sought with a large enough effect; inconclusive = small, poorly fitted or top-dose-only effect, or another doubt; inactive = no such curve, though single readings can be large; an effect the other way counts as inactive or inconclusive.

SMILES	BRCA1 expr act	TCR activator	p53 reactivator	IL-2 act	uPA surface inh
O=C(CC(=O)c1ccccc1)Nc1cccnc1Cl	7.1µM*	9%[46.1 µM]	?	1	-10%
CC(=O)c1sc(NC(=O)c2ccccc2C)nc1C	13µM*	5%	3%	0	-10%
COc1cccc(CN2C(=O)C3(SCC(=O)N3c3cc(C)cc(C)c3)c3ccccc32)c1 (centres undefined)	-56%	.	.	.	.
CCOc1ccc(CC(=O)Nc2c(C(=O)Nc3ccc(OC)cc3OC)oc3ccccc23)cc1	-8%	.	.	.	.
COc1ccc(N2CCN(c3ccc(-c4nc(-c5ccccc5C)no4)cc3[N+](=O)[O-])CC2)cc1	0%	.	.	.	.
Cn1c(=O)n(-c2ccc(F)c(Cl)c2)c(=O)c2sc3ccccc3c21	1%	.	.	.	.
COc1c(C)cccc1C(=O)Nc1ccc(N2CCN(S(C)(=O)=O)CC2)cc1	3.5µM*	3%	?	2	-1%
CCOC(=O)C1CCN(C(=O)c2c(C)oc3c2C(=O)c2ccccc2C3=O)CC1	-73%	4%	-12%	-1	?
CN(C)c1ccc(C=NN2CCCCCC2)cc1	7.9µM*	3%	.	0	-4%
CCC1CCCCN1C(=O)CSc1nnc(-c2ccc(Cl)cc2)o1 (centres undefined)	0%	5%	7%	-3	?
CN(C)c1ccc(/C=C/c2sc3ccccc3[n+]2CCCCI)cc1	-44%	.	.	.	.
Nc1c(C(=O)Nc2ccccc2F)sc2nc(Cc3ccccc3)cc(C(F)(F)F)c12	1%	-26%	1%	51*	.
CS(=O)(=O)Nc1ccc(C2=NN(S(C)(=O)=O)C(c3ccc4c(c3)OCO4)C2)cc1 (centres undefined)	4.5µM*	4%[46.1 µM]	?	1	-1%
Fc1ccccc1COc1ccc(/C=N/n2cnnc2)cc1	10µM*	-7%	-6%	-1	-5%
O=C(NCCSc1ccccc1)c1ccccc1Cl	2.8µM*	-6%[46.1 µM]	?	-2	0%
CC1CCc2c(nc3sc4c(c3c2N)CCCC4)C1 (centres undefined)	2.8µM*	0%[46.1 µM]	?	0	-3%
COc1c(C)cc(Br)cc1C(=O)Nc1ccc(N2CCN(S(C)(=O)=O)CC2)cc1	5%	2%	11%	3	.
CCOc1ccc(/C=N/Nc2ccccn2)cc1	?	-1%	?	0	6.3µM*
O=C(Nc1ccccn1)c1ccc2ccccc2n1	8%	-6%	45µM*	-3	-12%
COC(=O)c1ccc(N=Nc2ccccc2)cc1	10µM*	-7%	?	-1	13%
Cc1ccc(C(=O)CSc2nnc(N)s2)c(C)c1	4.5µM*	-4%	19%	0	-4%
CCCCC(CC)Cn1c(Oc2ccccc2)nc2c1c(=O)n(C)c(=O)n2C (centres undefined)	-11%	.	.	.	.
COc1cc(SC)ccc1C(=O)Nc1ncc(C)s1	?	-1%	0%	1	3.5µM*
COc1cccc(-c2ccc3c(N)c(C(=O)NCc4ccc(Cl)cc4)sc3n2)c1	-42%	.	.	.	.
CCCCOc1ccc(C(=O)N2CCN(CCc3ccncc3)CC2)cc1	0%	.	.	.	.
SMILES	BRCA1 expr act	TCR activator	p53 reactivator	IL-2 act	uPA surface inh
Cc1cc(C)c(NC(=O)c2c(C)oc3c2C2=NCCN2C=N3)c(C)c1	-2%	.	.	.	.
COc1ccc(OCc2nc3ccccc3n2Cc2ccc(C(C)(C)C)cc2)cc1	4.5µM*	.	.	.	.
Cc1ccc2c(c1)c(/C=C/c1cc[n+](C)cc1)c(C)n2C	-69%	4%	-3%	4	-1%
COc1ccc(Oc2nccc(-c3ccccc3)c2C#N)cc1	5µM*	3%	3%	0	8%
COc1ccccc1NC(C)C(=O)c1c(C)[nH]c2ccccc12 (centres undefined)	13%	.	.	.	.
CCOC(=O)C1CCCN(C(=O)c2ccc3c(c2)N(Cc2ccc(Cl)cc2)C(=O)c2ccccc2S3=O)C1 (centres undefined)	-20%	.	.	.	.
Cc1ccc2c(=O)c(C(=O)NCc3cccs3)c[nH]c2c1	11µM*	9%[46.1 µM]	22%	-2	-4%
Cc1c(Cl)cccc1NC(=O)CC(c1cccs1)N1Cc2ccccc2C1=O (centres undefined)	0%	.	.	.	.
O=C(NCc1cccs1)c1ccncc1	-1%	-4%	-1%	-2	0%
COc1cccc(NC(=O)c2c(N3CCCC3=O)c3cc(C)ccc3n2C)c1	-34%	.	.	.	.
CN(Cc1ccc(Cl)cc1)C(=O)CCl	-76%	7%	-12%	-1	7.9µM*
O=C(NNC(=S)Nc1ccc(F)cc1)c1cccc([N+](=O)[O-])c1	-1%	4%	14%	0	4%
CCOc1ccc(/C=N/NC(=O)c2c(C)n(C)c3ccc(OC)cc23)cc1	-63%	-5%[46.1 µM]	-1%	1	-8%
Cc1[nH]c2ccccc2c1N=Nc1cccc(C(=O)O)c1	3.2µM*	-6%[46.1 µM]	?	1	1%
COc1ccc(-n2nc([N+](=O)[O-])c(=NCCCN3CCCC3=O)n2O)cc1	1%	-8%	21%	-1	11µM*
CCOc1ncccc1C(=O)NCc1ccccc1F	4%	4%	-3%	1	-15%
CC(Nc1ccc(Br)cc1)C(=O)N/N=C/c1ccccc1OCc1ccccc1 (centres undefined)	-1%	1%	?	-1	0%
CCCCn1c(O)c(N=Nc2ccccn2)c2ccccc21	-49%	0%[46.1 µM]	2%	12	-3%
COc1cc(Cl)ccc1OCc1cc(C(=O)N2CCN(C)C(=O)[C@@H]2C)no1	10µM*	.	.	-2	.
C/C(=N\OCC(=O)Nc1ccccc1C(=O)O)c1cccs1	11µM*	1%	19%	0	-10%
COc1ccc(-c2nc(SC)n(S(=O)(=O)c3ccccc3)n2)cc1	10µM*	2%	19%	-3	0%
Nc1nnc(CC(=O)N/N=C/c2ccc(-c3ccc(F)cc3)o2)s1	9%	-3%	-5%	1	1%
CC(=O)Nc1ccc(NC(=O)Nc2cccc3ccccc23)cc1	6%	-3%	11%	0	-6%
CCn1c(-c2cc(-c3ccc(OC(C)C)cc3)nc3ccccc23)n[nH]c1=S	7.1µM*	6%	16%	-3	.
Cc1cc(C(=O)CSc2nnc(N)s2)c(C)n1C1CC1	7.9µM*	-2%	13%	4	-3%
CN(C)c1c2ccccc2nc2c(F)c(F)c(F)c(F)c12	-69%	-1%	14%	-1	-15%
Cc1cc(C(=O)COC(=O)c2ccc(O)cc2)c(C)n1CC1CCCO1 (centres undefined)	?	-2%	-1%	-1	-10%

Assay outcomes deposited in PubChem by National Center for Advancing Translational Sciences (NCATS).
